In PubChem BioAssay AID1527 (The Scripps Research Institute Molecular Screening Center, 2009):
Among all 290,000 compounds or so, about 2,600 (0.9%) were called active. Shown is part of a subset that was picked to be rich in actives. Values without a mark were called inactive.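 How the source made its calls: active means inhibition above the mean of all tested compounds plus 3 SD, cutoff set per screening run (cut at about 7.5% in these data); inactive means the rest.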

Tested on: VIM-2 metallo-beta-lactamase (Pseudomonas aeruginosa)
Test: VIM-2 metallo-beta-lactamase inhibitors, primary screen, biochemical, epi-absorbance readout, Pseudomonas aeruginosa enzyme (AID 1527);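 further: red hydrolysis product quenches plate fluorescence so inhibitors raise well fluorescence; 0% = enzyme with DMSO and 100% = DMSO without enzyme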
Settings: purified VIM-2, nitrocefin hydrolysis, epi-absorbance fluorescence; at 5.6 µM; stronger effect = higher value

Compound	inhibition
O=C(CCC(=O)N/N=C/c1ccc(Br)o1)N/N=C/c1ccc(Br)o1	-1.34%
COc1ccc(C(=O)/C=C/c2cccnc2)c(OC)c1	-1.09%
CCc1cc(=O)oc2cc(C)cc(OCC(=O)N3CCC[C@@H]3C(=O)O)c12	14.5% (active)
O=C1C2C3C=CC(C4CC34)C2C(=O)N1/N=C/c1ccc(-c2ccccc2[N+](=O)[O-])o1 (stereo not drawn)	-0.54%
CSc1cccc(NC(=O)CN2C(=O)COc3ccc(S(=O)(=O)N4CCOCC4)cc32)c1	-1.26%
CC1CCN(C(=O)c2ccc3c(c2)NC(=O)CN3)CC1	-1.26%
NC(=O)c1cc2ccccc2o/c1=N/NC(=O)c1cccc(F)c1	-3.88%
Cc1ccc2cc(/C=N/Nc3ccc(C(=O)O)cc3)c(Cl)nc2c1	1.26%
CCOC(=O)C1=C(O)/C(=C/c2ccc(OCC(=O)Nc3ccc(C)cc3)cc2)N=C1C	-1.99%
Cc1nc(N=C(N)N)nc2c(C)cccc12	8.56% (active)
FC(F)(F)c1nnc2c3ccccc3c(Cl)nn12	4.08%
O=C(N/C(=C\c1ccc([N+](=O)[O-])cc1)C(=O)N1CCCCC1)c1ccco1	-3.79%
Cc1ccc(-n2c(-c3ccc(Cl)cc3)n[nH]c2=S)cc1	-3.52%
c1ccc(-c2nccc(-c3ccc(-n4cnc5ccccc54)cc3)n2)nc1	59.9% (active)
CCC(C)c1ccc(NC(=S)N2CCCC2)cc1 (stereo not drawn)	-4.58%
CCn1c(C(O)c2cc(OC)ccc2OC)nc2ccccc21 (stereo not drawn)	-0.51%
Cc1ccc(NS(=O)(=O)c2ccc3c(c2)NC(=O)CO3)cc1	-3.86%
Cc1cccc(C)c1NC(=O)CS(=O)CC(=O)N1CCN(c2ccccc2)CC1 (stereo not drawn)	-3.23%
O=c1oc2c(CN3CCCCC3)c(O)ccc2c2c1CCCCC2	-1.98%
CC(=O)Oc1ccc(-c2nc3c(C)cccc3c(=O)o2)cc1	-0.68%
COc1ccccc1OCCn1c(SCC(N)=O)nc2ccccc21	-0.1%
COc1cc(CN2CCN(Cc3ccc(C)cc3)CC2)c([N+](=O)[O-])cc1OC	0.03%
COc1ccc(NC(=O)C2CCC(CNS(=O)(=O)c3csc(C(N)=O)c3)CC2)cc1OC (stereo not drawn)	1.07%
COc1ccc(-c2ccc(CNCCCN3CCOCC3)o2)cc1Cl	-0.71%

Compound	inhibition
Cc1cccn2cc(-c3cccc(S(=O)(=O)N4CCCCC4)c3)nc12	-0.51%
Cc1cc2c(cc1C)[n+](C)cn2CC(O)COCC1CC=CCC1 (stereo not drawn)	-3.17%
COc1cc(/C=C2/SC(=S)N(Cc3ccccc3)C2=O)cc(OC)c1O	7.8% (active)
CCc1cc(=O)oc2c(C)c(OCC(=O)NCCN3CCOCC3)ccc12	6.89%
O=C(CN1CCN(S(=O)(=O)c2cc(Cl)ccc2Cl)CC1)c1ccc(O)c(O)c1	2.29%
CC(CCc1ccccc1)NC(=O)c1cnc(Cl)c(Cl)c1 (stereo not drawn)	-3.59%
COc1ccc(OC)c(-n2c(-c3ccn[nH]3)n[nH]c2=S)c1	-0.56%
Cc1cc(C)c2c(n1)nn1c(N3CCN(c4cccc(Cl)c4)CC3)cc(C)nc21	-6.43%
Cc1ccccc1NC(=O)C1CCCN(C(=O)NCc2ccccc2)C1 (stereo not drawn)	-2.35%
CCN1CCN(CCNC(=O)c2ccc(/C=C3/Sc4ccccc4N(Cc4cccc(C)c4)C3=O)cc2)CC1	-2.77%
S=c1[nH]nc(COc2ccccc2)n1-c1ccccc1	-1.69%
O=C(CCC1CCCN(C(=O)c2ccc(F)c(F)c2)C1)N1CCN(c2ccccn2)CC1 (stereo not drawn)	-0.15%
COc1ccc(N2CCN(C(=O)c3ccccc3NC(=O)C3=C(C)OCCS3)CC2)cc1	-0.86%
O=C1/C(=C/c2cccs2)CCC1C1CCCC1 (stereo not drawn)	-3.15%
CC(Nc1nc(N2CCOCC2)nc2ccccc12)c1ccccc1 (stereo not drawn)	-1.07%
O=C(NCCN1CCOCC1)c1cc(-c2cccs2)nc2ccccc12	-0.14%
Cc1c2cnn(CC(=O)NCc3ccccn3)c(=O)c2c(C)n1Cc1ccc(Cl)cc1	-1.23%
O=C(NC(=S)Nc1ncccn1)c1ccccc1Br	-1.46%
COc1ccc2c(c1OC)C(=O)N(c1ccc(O)cc1)C2	-1.4%
Cc1ccc2c(C)c(C(=O)N3CCN(c4ccncc4)CC3)oc2c1C	3.45%
CN1CCN(c2cc3c(cc2F)c(=O)c(C(=O)O)cn3CCF)CC1	-0.28%
O=C(NCCCN1CCOCC1)c1cnn2c(-c3ccccc3)cc(-c3ccccc3)nc12	23.4% (active)
N#Cc1c2c(c(-c3ccccc3)[nH]c1=O)CCCC2	-0.97%
CCCc1ccc(OCC(=O)NNC(=S)NC(=O)c2ccco2)cc1	-2.04%

Compound	inhibition
CCc1ccc(/C=C2\SC(N3CCOCC3)=NC2=O)cc1	-0.98%
OC(CN1C2=NCCCN2c2ccccc21)c1ccc(Br)cc1 (stereo not drawn)	-1.66%
CCOC(=O)c1oc2c(CN3CCN(C)CC3)c(O)ccc2c(=O)c1-c1ccc(Br)cc1	2.09%
CN(C(=O)c1cc2c(=O)n3ccccc3nc2s1)C1CCCCC1	3.44%
CCOc1ccccc1-c1nc(CN2CCC(C(=O)N3CCOCC3)CC2)c(C)o1	-1.39%
CN1C(=O)c2cccc3c(N)ccc(c23)C1=O	50.1% (active)
Cc1ccccc1N1CCN(CCCOc2ccc3c(C)cc(=O)oc3c2)CC1	-0.43%
CCC(C(=O)NC1CCCCC1)N(C(=O)c1snc(C(N)=O)c1N)c1ccc(OC)cc1OC (stereo not drawn)	-1.99%
CN(C)CCNc1ccc(-c2n[nH]c(=O)c3ccccc23)cc1[N+](=O)[O-]	78.8% (active)
CCn1ccnc1CNC(=O)CC1C(=O)NCCN1Cc1ccc(F)cc1Cl (stereo not drawn)	-4.36%
COc1ccc(C(=O)NCCNc2ccc([N+](=O)[O-])cn2)cc1	0.89%
COc1cccc(C(=O)OCc2cc(=O)oc3c(C)c(C)ccc23)c1OC	8.21% (active)
CC1CCN(CCCn2c(SCC(=O)NC3CCCC3)nc3ccccc3c2=O)CC1	-1.12%
CCCc1ccc(OCCNC(=O)c2ccccc2Br)cc1	-1.47%
CCCCc1nc2cc(C(=O)NCCc3cnn(C)c3)ccc2o1	1.12%
O=C(Nc1ccc(N2CCOCC2)c(Cl)c1)c1ccc(S(=O)(=O)N2CCOCC2)cc1	-1.9%
Cc1ccccc1-c1n[nH]c(=S)n1C	2.67%
C/C(=N\NS(=O)(=O)c1ccc(Br)cc1)c1cccs1	-5.12%
COc1ccc(CCNC(=O)c2ccc3c(c2)NC(=O)C(N2CCOCC2)S3)cc1OC (stereo not drawn)	0.07%
CCOC(=O)C1(Cc2ccccc2C)CCCN(C(=O)CN2C(=O)CSC2=O)C1 (stereo not drawn)	-2.37%
COc1cc(-c2nn3c(-c4cccc(C)c4)nnc3s2)cc(OC)c1OC	14.8% (active)
Cc1cc(C)n2nc(C(=O)NC(C)(C)C)nc2n1	-3.78%
NS(=O)(=O)c1ccc(N=Nc2c(O)[nH]c3ccc(Br)cc23)cc1	-2.22%
COc1ccc(Nc2cc(C)nc(-n3nc(C)cc3C)n2)cc1	12.7% (active)

Compound	inhibition
COc1cc(/C=C2\CCCc3c2nc2ccccc2c3C(=O)O)cc(Cl)c1O	2.46%
COc1cc(C)cc(CN2CCC(Cc3ccccc3)CC2)c1O	-1.32%
Cc1cccc(NC(=O)C2CCCN(C(=O)NCc3ccccc3)C2)c1C (stereo not drawn)	0.69%
CN1CCN(C(=O)CCc2ncc(C(F)(F)F)cc2Cl)CC1	7.72% (active)
COCCNc1ccc(-c2n[nH]c(=O)c3ccccc23)cc1[N+](=O)[O-]	10.5% (active)
CCn1c(Cc2ccc(OC)cc2)nnc1SCC(=O)Nc1ccc(N2CCOCC2)cc1	-1.86%
CCOc1c(Br)cc(/C=C2\C(=O)N(CCC#N)N=C2C)cc1OC	0.69%
CCn1cc(C(=O)NCCO)c(=O)c2cc(F)c(N3CCN(C)CC3)cc21	1.17%
O=C(Nc1ccc(-n2ccnc2P(=O)(O)c2ccccc2)cc1)c1ccccc1Br	21.4% (active)
COc1ccc(CCNC(=O)CCn2c(=O)c3ccccc3n(CC(=O)NCC3CCCO3)c2=O)cc1OC (stereo not drawn)	-1.51%
CC1CCCCC1NC(=O)/C(C#N)=C/C=C/c1ccccc1[N+](=O)[O-] (stereo not drawn)	-2.25%
CN(C)C(=O)c1coc2nc3ccccc3nc12	-2.21%
COc1cccc2c(O)cc(=O)n(C)c12	-2.19%
Cc1ccc(CNC(=O)c2ccc(CS(=O)Cc3cccc(Cl)c3)o2)cc1 (stereo not drawn)	-2.03%
CCN1CCCC1CNC(=O)c1cc2c(=O)n(C)c3ccccc3c2n1C (stereo not drawn)	19.9% (active)
CCN(CC)CCNc1ccc(Cl)cc1[N+](=O)[O-]	0.16%
Cc1cccc(NC(=S)NC(=O)c2ccc(Br)o2)c1	-1.38%
COC(=O)c1c(NC(=O)c2ccc(S(=O)(=O)N3CCOCC3)cc2)sc2c1CCN(C(C)C)C2	60.3% (active)
CC1=NN(c2ccc(Cl)c(C(=O)O)c2)C(=O)/C1=C/c1ccc(-c2ccccc2[N+](=O)[O-])o1	-1.65%
Cc1cc(=O)oc2cc(OCCC[n+]3ccccc3)ccc12	8.33% (active)
CCCCNC(=O)c1ccccc1NC(=O)C1=C(C)OCCS1	-1.59%
